The subject of the experiment is Plasmodium falciparum NF54 gametocytes. Kind of experiment: viability index relative to DMSO control (fraction); higher = less gametocyte killing. The conditions noted are these: 12.5 µM, incubation time: 72 h. The procedure, abridged:
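In 384-well plates, compound at 12.5 µM was incubated for 72 hr at 37°C under low oxygen with P. falciparum NF54 gametocytes of each stage (I–V) at 0.50% gametocytemia and 1.25% hematocrit in 40 µl of serum-containing medium. Staining used 5 µl of 5 µM MitoTracker Red CMXRos for 20 min, then 5 µl was moved into 40 µl of 500 nM dye in serum-free medium and imaged after 30 min. Dividing the gametocyte particle count by the plate mean of solvent-only wells gave the viability index.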

The mark [1] stands for this setting: gametocyte stage: Stage I viability index.
Setting [2] is: gametocyte stage: Stage II viability index.
Where [3] appears, read: gametocyte stage: Stage III viability index.
The mark [4] stands for this setting: gametocyte stage: Stage IV viability index.
Setting [5] is: gametocyte stage: Stage V viability index.

Results on 12 compounds are retold here after the supplement of paper PMC4723716.

Each structure is given as a SMILES string.

Turning to `Oc1ccc(Br)cc1CN1CCN(Cc2ccc(Cl)cc2)CC1`, the viability index by setting is: under setting [1], 0.0201; under setting [2], 0.0916; under setting [3], 0.422; under setting [4], 0.595; under setting [5], 0.455.

In the case of `Oc1ccc(C(=C(Cl)Cl)c2ccc(O)cc2)cc1`, the viability index stood at 0.596 under setting [1]; 0.301 under setting [2]; 0.741 under setting [3]; 0.756 under setting [4]; 0.584 under setting [5].

On to `COc1ccc(CN2CCN(Cc3ccccc3)CC2)c(O)c1`, for which the viability index came out at 0.0656 under setting [1]; 0.0974 under setting [2]; 0.362 under setting [3]; 0.57 under setting [4]; 0.494 under setting [5].

As to `CCCCCCc1cc(O)c2c3c(c(=O)oc2c1)CCC(C)C3` (stereo not given), the viability index is, setting by setting: under setting [1], 0.291; under setting [2], 0.329; under setting [3], 0.578; under setting [4], 0.608; under setting [5], 0.74.

The compound `CCCc1cc(O)c2c3c(c(=O)oc2c1)CN(C)CC3` registered a viability index under setting [1] of 0.134; a viability index under setting [2] of 0.296; a viability index under setting [3] of 0.649; a viability index under setting [4] of 0.827; a viability index under setting [5] of 0.637.

For `CN(N=O)C1=C(NC2CCCCC2)C(=O)c2ccccc2C1=O`, the viability index worked out at 0.00787 under setting [1]; 0.0183 under setting [2]; 0.309 under setting [3]; 0.456 under setting [4]; 0.234 under setting [5].

For `CCOc1cc(CNC(C)C(O)c2ccccc2)cc(Cl)c1OCC` (stereo not given), the viability index under setting [1] came out at 0.137; the viability index under setting [2] was 0.337; the viability index under setting [3] stood at 0.634; the viability index under setting [4] turned out to be 0.729; the viability index under setting [5] is 0.791.

On to `C=CC12CCN(CC1)C(C(O)c1ccnc3ccc(OC)cc13)C2` (stereo not given), for which the viability index under setting [1] worked out at 1.08; the viability index under setting [2] came out at 1.08; the viability index under setting [3] was 1.13; the viability index under setting [4] turned out to be 0.976; the viability index under setting [5] came out at 1.1.

As to `Oc1ccc(Br)cc1CN1CCN(Cc2cccc(F)c2)CC1`, the viability index is, setting by setting: under setting [1], 0.0385; under setting [2], 0.0899; under setting [3], 0.0787; under setting [4], 0.196; under setting [5], 0.273.

In the case of `CCOc1c(Cl)cc(CNC(C)C(O)c2ccccc2)cc1OC` (stereo not given), the viability index under setting [1] amounted to 0.0917; the viability index under setting [2] was 0.317; the viability index under setting [3] was 0.584; the viability index under setting [4] was determined as 0.754; the viability index under setting [5] amounted to 1.14.

Regarding `COc1cc(CNCCc2ccc(Cl)cc2)cc(OC)c1O`, the viability index turned out to be 0.049 under setting [1]; 0.44 under setting [2]; 0.801 under setting [3]; 1.01 under setting [4]; 0.896 under setting [5].

As to `O=C(CCc1ccco1)NC1CCN(CC2(c3ccc(Cl)cc3)CCC2)CC1`, the viability index reads like this: under setting [1], 0.103; under setting [2], 0.412; under setting [3], 0.854; under setting [4], 0.903; under setting [5], 1.05.
